Legend:
Assay in all cases: DAPPL (digital affinity profiling via proximity ligation, sequencing); 10 mM Tris-HCl pH 7.5, 50 mM NaCl, 1 mM DTT, 4% glycerol, room temperature, 30 min; GST-TFs on glutathione beads, 16-mer random dsDNA library, 0.1% formaldehyde crosslink after washing; high values mean tight binding
Settings in all cases: protein: recombinant; tags: N-terminal GST; dsDNA, one strand shown
[1] = molecular target: T1, ERF (Homo sapiens, UniProt P50548 1-548)
T1 sequence: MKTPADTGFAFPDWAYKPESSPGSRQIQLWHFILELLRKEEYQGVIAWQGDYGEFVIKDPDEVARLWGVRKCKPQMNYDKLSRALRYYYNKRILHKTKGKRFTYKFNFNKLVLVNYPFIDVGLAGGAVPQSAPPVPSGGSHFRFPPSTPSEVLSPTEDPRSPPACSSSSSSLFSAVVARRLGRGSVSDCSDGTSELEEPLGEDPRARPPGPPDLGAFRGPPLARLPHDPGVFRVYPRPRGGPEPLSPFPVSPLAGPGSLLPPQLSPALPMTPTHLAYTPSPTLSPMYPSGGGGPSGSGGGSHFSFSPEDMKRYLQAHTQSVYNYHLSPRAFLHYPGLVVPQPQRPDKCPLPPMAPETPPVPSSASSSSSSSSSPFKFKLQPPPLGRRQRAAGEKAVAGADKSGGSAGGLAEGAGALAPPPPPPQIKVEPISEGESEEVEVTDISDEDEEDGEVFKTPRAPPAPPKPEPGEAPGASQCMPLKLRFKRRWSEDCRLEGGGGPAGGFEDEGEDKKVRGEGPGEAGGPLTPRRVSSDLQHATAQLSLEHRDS
In short: (§1)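 Binding signal is each hexamer's read frequency for a factor divided by its frequency in the tag-only sample. The factors were GST-fused human transcription factors from yeast, captured on glutathione beads, DNA-barcoded and pooled with that sample. Pools were incubated with 200 nmole of a random double-stranded 16-mer DNA library in Tris/NaCl/DTT/glycerol buffer at room temperature for 30 min, then washed, crosslinked with 0.1% formaldehyde, proximity-ligated with BsaI/T4 ligase (1 h, 37 °C), PCR-amplified and sequenced on an Illumina NextSeq500.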

[2] = molecular target: T2, ETV3L (Homo sapiens, UniProt Q6ZN32 1-361)
T2 sequence: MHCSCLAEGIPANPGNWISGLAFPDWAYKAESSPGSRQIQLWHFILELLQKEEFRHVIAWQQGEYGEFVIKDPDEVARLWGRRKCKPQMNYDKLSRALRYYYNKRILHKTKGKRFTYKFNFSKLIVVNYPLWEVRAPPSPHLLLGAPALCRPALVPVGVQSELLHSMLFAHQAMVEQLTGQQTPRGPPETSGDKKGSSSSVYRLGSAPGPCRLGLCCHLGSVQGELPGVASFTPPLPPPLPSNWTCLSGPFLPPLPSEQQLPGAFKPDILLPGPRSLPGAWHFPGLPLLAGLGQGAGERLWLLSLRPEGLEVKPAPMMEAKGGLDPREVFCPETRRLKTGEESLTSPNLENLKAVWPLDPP
In short: as §1

[3] = molecular target: T3, ETS2 (Homo sapiens, UniProt P15036 1-469)
T3 sequence: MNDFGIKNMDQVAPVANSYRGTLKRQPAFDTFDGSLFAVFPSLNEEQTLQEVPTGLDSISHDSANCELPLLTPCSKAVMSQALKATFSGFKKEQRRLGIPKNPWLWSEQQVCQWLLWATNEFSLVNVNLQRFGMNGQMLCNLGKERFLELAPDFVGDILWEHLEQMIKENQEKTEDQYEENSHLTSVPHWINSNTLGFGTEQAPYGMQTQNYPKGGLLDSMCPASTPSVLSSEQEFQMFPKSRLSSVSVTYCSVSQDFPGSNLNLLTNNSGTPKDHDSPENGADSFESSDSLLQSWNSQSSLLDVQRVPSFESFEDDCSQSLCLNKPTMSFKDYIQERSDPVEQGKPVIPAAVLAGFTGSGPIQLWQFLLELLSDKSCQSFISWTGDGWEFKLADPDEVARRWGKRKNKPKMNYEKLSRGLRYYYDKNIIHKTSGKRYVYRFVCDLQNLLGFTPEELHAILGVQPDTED
In short: as §1

[4] = molecular target: T4, SPDEF (Homo sapiens, UniProt O95238 1-335)
T4 sequence: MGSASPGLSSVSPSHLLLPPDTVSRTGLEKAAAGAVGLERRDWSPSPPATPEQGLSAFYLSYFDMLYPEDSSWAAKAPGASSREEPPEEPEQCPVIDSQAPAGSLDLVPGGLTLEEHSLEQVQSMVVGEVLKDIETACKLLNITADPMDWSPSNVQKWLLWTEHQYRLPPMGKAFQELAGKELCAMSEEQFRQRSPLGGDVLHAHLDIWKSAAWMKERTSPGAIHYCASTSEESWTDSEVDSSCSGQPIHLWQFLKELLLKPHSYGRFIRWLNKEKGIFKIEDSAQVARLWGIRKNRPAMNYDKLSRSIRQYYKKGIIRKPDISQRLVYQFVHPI
In short: as §1

[5] = molecular target: T5, ETV7 (Homo sapiens, UniProt Q9Y603 1-341)
T5 sequence: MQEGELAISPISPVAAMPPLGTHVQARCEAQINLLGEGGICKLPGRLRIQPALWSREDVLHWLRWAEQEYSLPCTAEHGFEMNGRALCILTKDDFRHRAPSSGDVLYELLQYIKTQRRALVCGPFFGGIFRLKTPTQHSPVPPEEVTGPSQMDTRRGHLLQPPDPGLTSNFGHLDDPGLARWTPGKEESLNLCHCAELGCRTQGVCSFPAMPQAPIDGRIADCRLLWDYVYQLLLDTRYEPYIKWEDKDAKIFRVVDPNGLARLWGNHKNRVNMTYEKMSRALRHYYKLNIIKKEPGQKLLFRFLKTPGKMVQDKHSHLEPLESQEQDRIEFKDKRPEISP
In short: as §1

[6] = molecular target: T6, ELF5 (Homo sapiens, UniProt Q9UKW6-2 1-255)
T6 sequence: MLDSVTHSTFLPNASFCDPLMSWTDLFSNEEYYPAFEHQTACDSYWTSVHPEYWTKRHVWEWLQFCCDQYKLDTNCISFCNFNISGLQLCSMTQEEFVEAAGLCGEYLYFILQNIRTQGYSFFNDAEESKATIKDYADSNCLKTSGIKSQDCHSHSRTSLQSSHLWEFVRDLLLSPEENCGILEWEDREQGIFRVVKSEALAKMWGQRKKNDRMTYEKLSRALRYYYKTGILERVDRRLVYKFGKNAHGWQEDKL
In short: as §1

[7] = molecular target: T7, ETV3 (Homo sapiens, UniProt P41162-2 1-143)
T7 sequence: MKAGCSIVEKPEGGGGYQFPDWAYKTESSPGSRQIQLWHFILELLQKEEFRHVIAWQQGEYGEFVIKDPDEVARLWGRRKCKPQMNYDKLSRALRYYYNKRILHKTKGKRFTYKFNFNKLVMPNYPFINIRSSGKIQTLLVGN
In short: as §1

[8] = molecular target: ETV6 (Homo sapiens, UniProt P41212 1-452)
In short: as §1

ETV6, sequence (P41212 whole entry): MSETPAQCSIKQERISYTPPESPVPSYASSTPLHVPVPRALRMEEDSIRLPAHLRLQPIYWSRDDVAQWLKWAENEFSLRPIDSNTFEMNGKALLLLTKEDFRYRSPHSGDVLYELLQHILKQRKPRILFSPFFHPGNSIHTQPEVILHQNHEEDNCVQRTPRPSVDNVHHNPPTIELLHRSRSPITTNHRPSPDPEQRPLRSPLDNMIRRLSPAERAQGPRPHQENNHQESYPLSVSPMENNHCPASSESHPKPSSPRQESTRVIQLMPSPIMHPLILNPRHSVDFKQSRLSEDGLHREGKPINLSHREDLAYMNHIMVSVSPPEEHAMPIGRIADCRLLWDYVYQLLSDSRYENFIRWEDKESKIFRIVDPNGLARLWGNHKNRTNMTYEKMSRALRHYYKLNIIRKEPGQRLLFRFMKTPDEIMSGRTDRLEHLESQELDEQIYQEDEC

Row | Sequence | binding signal [1] | binding signal [2] | binding signal [3] | binding signal [4] | binding signal [5] | binding signal [6] | binding signal [7] | binding signal [8]
1 | TTCAAG | 1.27 fold enrichment (6-mer frequency, TF over GST control) | 1.31 fold enrichment (6-mer frequency, TF over GST control) | 1.21 fold enrichment (6-mer frequency, TF over GST control) | 1.31 fold enrichment (6-mer frequency, TF over GST control) | 1.28 fold enrichment (6-mer frequency, TF over GST control) | 1.18 fold enrichment (6-mer frequency, TF over GST control) | 1.42 fold enrichment (6-mer frequency, TF over GST control) | 1.26 fold enrichment (6-mer frequency, TF over GST control)
2 | ACGTTT | 1.18 fold enrichment (6-mer frequency, TF over GST control) | 1.13 fold enrichment (6-mer frequency, TF over GST control) | 1.2 fold enrichment (6-mer frequency, TF over GST control) | 1.21 fold enrichment (6-mer frequency, TF over GST control) | 1.33 fold enrichment (6-mer frequency, TF over GST control) | 1.23 fold enrichment (6-mer frequency, TF over GST control) | 1.1 fold enrichment (6-mer frequency, TF over GST control) | 1.33 fold enrichment (6-mer frequency, TF over GST control)
3 | CTCAAG | 1.27 fold enrichment (6-mer frequency, TF over GST control) | 1.1 fold enrichment (6-mer frequency, TF over GST control) | 1.22 fold enrichment (6-mer frequency, TF over GST control) | 1.14 fold enrichment (6-mer frequency, TF over GST control) | 1.24 fold enrichment (6-mer frequency, TF over GST control) | 1.1 fold enrichment (6-mer frequency, TF over GST control) | 1.24 fold enrichment (6-mer frequency, TF over GST control) | 1.22 fold enrichment (6-mer frequency, TF over GST control)
4 | TTCTCG | 1.27 fold enrichment (6-mer frequency, TF over GST control) | 1.46 fold enrichment (6-mer frequency, TF over GST control) | 1.45 fold enrichment (6-mer frequency, TF over GST control) | 1.34 fold enrichment (6-mer frequency, TF over GST control) | 1.48 fold enrichment (6-mer frequency, TF over GST control) | 1.47 fold enrichment (6-mer frequency, TF over GST control) | 1.27 fold enrichment (6-mer frequency, TF over GST control) | 1.36 fold enrichment (6-mer frequency, TF over GST control)
5 | ACTTCC | 7.03 fold enrichment (6-mer frequency, TF over GST control) | 7.94 fold enrichment (6-mer frequency, TF over GST control) | 8.81 fold enrichment (6-mer frequency, TF over GST control) | 8.64 fold enrichment (6-mer frequency, TF over GST control) | 7.8 fold enrichment (6-mer frequency, TF over GST control) | 12.5 fold enrichment (6-mer frequency, TF over GST control) | 9.02 fold enrichment (6-mer frequency, TF over GST control) | 10.9 fold enrichment (6-mer frequency, TF over GST control)
6 | TTGGTT | 1.43 fold enrichment (6-mer frequency, TF over GST control) | 1.45 fold enrichment (6-mer frequency, TF over GST control) | 1.48 fold enrichment (6-mer frequency, TF over GST control) | 1.45 fold enrichment (6-mer frequency, TF over GST control) | 1.52 fold enrichment (6-mer frequency, TF over GST control) | 1.37 fold enrichment (6-mer frequency, TF over GST control) | 1.36 fold enrichment (6-mer frequency, TF over GST control) | 1.44 fold enrichment (6-mer frequency, TF over GST control)
7 | TCCAAT | 1.13 fold enrichment (6-mer frequency, TF over GST control) | 1.22 fold enrichment (6-mer frequency, TF over GST control) | 1.2 fold enrichment (6-mer frequency, TF over GST control) | 1.2 fold enrichment (6-mer frequency, TF over GST control) | 1.33 fold enrichment (6-mer frequency, TF over GST control) | 1.15 fold enrichment (6-mer frequency, TF over GST control) | 1.2 fold enrichment (6-mer frequency, TF over GST control) | 1.22 fold enrichment (6-mer frequency, TF over GST control)
8 | AGCACT | 1.44 fold enrichment (6-mer frequency, TF over GST control) | 1.42 fold enrichment (6-mer frequency, TF over GST control) | 1.43 fold enrichment (6-mer frequency, TF over GST control) | 1.4 fold enrichment (6-mer frequency, TF over GST control) | 1.43 fold enrichment (6-mer frequency, TF over GST control) | 1.52 fold enrichment (6-mer frequency, TF over GST control) | 1.39 fold enrichment (6-mer frequency, TF over GST control) | 1.44 fold enrichment (6-mer frequency, TF over GST control)
